Laboratory results as given in ChEMBL document CHEMBL3988442, “University of Dundee, Small-Polar-MMV Screening Library” (2021).
The whole screen tested about 48,000 compounds, of which about 13,000 (27%) showed an effect of 50% or more. Some of the results follow.

Each compound was assayed on Wolbachia pipientis (assay: Anti-Wolbachia Cell-Based Screen). Settings: 5 µM.
Assay type: functional
Parameters: scale not given: in the data most compounds retested in dose-response had high values

**Q.** How did the “Percent Effect” value turn out when `CC(C)(C)c1cc(C[C@H]2CNCC[C@H]2CC(=O)Nc2ccccc2)no1` was run?
**A.** The value was -4.037%.

**Q.** For `Cc1noc(C)c1CNCC1CCN(CC(O)c2ccccc2)CC1` (centres undefined), which “Percent Effect” value is on record?
**A.** Its value is 0.6409%.

**Q.** Which “Percent Effect” value does the source give for `O=C(O)c1csc(S(=O)(=O)N2CCN(Cc3c(F)cccc3Cl)CC2)c1` here?
**A.** The value was 1.307%.

**Q.** For `CC(NC(=O)CCc1nc(-c2nnc[nH]2)no1)c1ccc(F)cc1F` (centres undefined), which “Percent Effect” value is on record?
**A.** Its value is 1.12%.

**Q.** `O=C(c1ccco1)N1CCc2c(nc(-c3ccncc3)[nH]c2=O)C1` was tested. Which “Percent Effect” value did it give?
**A.** The value was 13.85%.

**Q.** With `Cc1ccc(C2CCCN2CC(=O)N(CCC#N)c2ccccc2)cc1` (centres undefined) as the compound, how does the “Percent Effect” value read?
**A.** Its value is 5.667%.

**Q.** With `CC(=O)N1CCC(c2nccnc2-c2ccc(F)c(F)c2)CC1` as the compound, how does the “Percent Effect” value read?
**A.** Its value is 101.1%.

**Q.** With `Cc1ccc(CN2CC3(CCNCC3)CCC2=O)c(F)c1F` as the compound, how does the “Percent Effect” value read?
**A.** The value was -4.713%.

**Q.** Which “Percent Effect” value does the source give for `COCC(O)CN1CCC(=O)N(Cc2ccco2)Cc2ccccc21` (centres undefined) here?
**A.** Its value is 86.65%.

**Q.** For `COc1ccc(CNC(=O)CN2CCc3ccccc32)cc1`, which “Percent Effect” value is on record?
**A.** Its value is 5.049%.

**Q.** `Cc1ccc(N2CCC3(CCN(Cc4nccs4)CC3)CC2)nn1` was tested. Which “Percent Effect” value did it give?
**A.** Its value is 5.38%.

**Q.** How did the “Percent Effect” value turn out when `CCn1cc(CNc2ccc(N(C)CCOC)cn2)cn1` was run?
**A.** The value was 3.344%.

**Q.** With `CN(CC(F)(F)F)C(=O)CN1CCC(c2cc3ccccc3[nH]2)CC1` as the compound, how does the “Percent Effect” value read?
**A.** The value was -8.939%.

**Q.** For `CN1CCO[C@@H]2CN(S(=O)(=O)c3ccc(F)cc3)CC[C@@H]2C1.O=C(O)C(F)(F)F`, which “Percent Effect” value is on record?
**A.** Its value is -6.683%.

**Q.** `CC(C)c1nn(C)c(Cl)c1CNCc1cccnc1N(C)C.Cl` was tested. Which “Percent Effect” value did it give?
**A.** Its value is 4.509%.

**Q.** How did the “Percent Effect” value turn out when `Cc1cnn(CC2CCCN2C(=O)c2cc3ccccc3[nH]2)c1` (centres undefined) was run?
**A.** Its value is 2.697%.

**Q.** With `CC(C)CNC(=O)c1ccc2c(=O)n(-c3ccccc3)cnc2c1` as the compound, how does the “Percent Effect” value read?
**A.** The value was 11.47%.

**Q.** For `CNC(=O)NC(=O)CN1CCCN(CC(F)(F)F)CC1`, which “Percent Effect” value is on record?
**A.** The value was 5.4%.

**Q.** With `COc1ccc(S(=O)(=O)NCc2cccnc2N(C)C)cc1F` as the compound, how does the “Percent Effect” value read?
**A.** Its value is -8.756%.

**Q.** For `CN(C)C(=O)CCNC(=O)NCc1ccc(Br)cc1Cl`, which “Percent Effect” value is on record?
**A.** Its value is 9.255%.

**Q.** With `NCCc1nc(N[C@@H](CO)c2ccccc2)c2ccccc2n1` as the compound, how does the “Percent Effect” value read?
**A.** Its value is 20.3%.

**Q.** How did the “Percent Effect” value turn out when `C[C@@H]1CN(C(=O)C2CCOCC2)C[C@]12CCN(c1cccnc1)C2=O.O=C(O)C(F)(F)F` was run?
**A.** Its value is -10.36%.

**Q.** `COC(=O)CCN(CC1CCCO1)C(=O)CCc1ccc(OC)cc1` (centres undefined) was tested. Which “Percent Effect” value did it give?
**A.** The value was -1.307%.

**Q.** `COc1cccc(CC2CN(C(=O)c3ccnn3C)CCO2)c1` (centres undefined) was tested. Which “Percent Effect” value did it give?
**A.** The value was 14.16%.

**Q.** How did the “Percent Effect” value turn out when `Cn1c(C2CC2)nc2c1CCN(CCS(=O)(=O)c1ccccc1)C2` was run?
**A.** Its value is -2.763%.

**Q.** With `CCCc1cc(NC(=O)c2cccc(N3CCCNC3=O)c2)n[nH]1` as the compound, how does the “Percent Effect” value read?
**A.** Its value is 11.29%.

**Q.** For `O=C(O)C(F)(F)F.O=C(O)C(F)(F)F.c1ccc(CN2CCc3nnc(CN4CCCCC4)n3CC2)nc1`, which “Percent Effect” value is on record?
**A.** Its value is -3.311%.

**Q.** Which “Percent Effect” value does the source give for `CC(=O)N1CCC(c2nccnc2-c2ccc(F)cc2)CC1` here?
**A.** The value was 97.61%.

**Q.** For `FC(F)(F)c1cc(C2CCCN(Cc3cccnc3)C2)n[nH]1` (centres undefined), which “Percent Effect” value is on record?
**A.** The value was 5.486%.

**Q.** How did the “Percent Effect” value turn out when `Cl.Nc1nc(Nc2ccccc2)cc(N2CCNCC2)n1` was run?
**A.** The value was 122.8%.

**Q.** `COc1cc2nc3n(c(=O)c2cc1OC)CCN(C(=O)C1CC1)CC3` was tested. Which “Percent Effect” value did it give?
**A.** Its value is 109.5%.

**Q.** `Cc1nc(CN2C[C@@H](NC(=O)C3CCC3)[C@H]3COC[C@H]32)cs1.O=C(O)C(F)(F)F` was tested. Which “Percent Effect” value did it give?
**A.** Its value is -15.38%.

**Q.** With `CS(=O)(=O)N1CCOC2(CCCC2)C1` as the compound, how does the “Percent Effect” value read?
**A.** The value was -2.404%.

**Q.** Which “Percent Effect” value does the source give for `Cc1ccc(C(=O)N2CCc3ncnc(-c4cnn(C)c4)c3CC2)cn1.O=C(O)C(F)(F)F` here?
**A.** Its value is 114%.

**Q.** Which “Percent Effect” value does the source give for `CC(C)C(C)(C#N)NC(=O)CN1CCCN(Cc2ccccc2F)CC1` (centres undefined) here?
**A.** The value was 1.272%.

**Q.** With `Cc1cc(N2CCC3(CCCN(CCO)C3=O)C2)nc2ccccc12` (centres undefined) as the compound, how does the “Percent Effect” value read?
**A.** The value was 93.99%.

**Q.** `c1ccc(CN2CCCC2Cn2cncn2)nc1` (centres undefined) was tested. Which “Percent Effect” value did it give?
**A.** Its value is -0.04189%.

**Q.** Which “Percent Effect” value does the source give for `COc1ccc(Cc2ncc3c(n2)CN(C(=O)CO)C3)cc1` here?
**A.** The value was -17.5%.

**Q.** For `CC(NCc1ccc(-c2ccc(Cl)cc2)o1)c1nnc2n1CCC2` (centres undefined), which “Percent Effect” value is on record?
**A.** Its value is -12.12%.

**Q.** `CC(C)NS(=O)(=O)c1cc(C(=O)O)cc(-c2ccc3c(c2)OCO3)c1` was tested. Which “Percent Effect” value did it give?
**A.** Its value is 10.97%.

**Q.** Which “Percent Effect” value does the source give for `Cc1cc(N2CCC(O)(CN(C)C(=O)CCCN)C2)c2cnccc2n1` (centres undefined) here?
**A.** The value was 106%.

**Q.** `Cn1nc(CN2CCCCC2)c2c1CN(C(=O)Nc1cccc(F)c1)C2` was tested. Which “Percent Effect” value did it give?
**A.** The value was -11.17%.

**Q.** Which “Percent Effect” value does the source give for `O=C(c1cnccn1)N1CCCC(Cc2cccc3ncccc23)C1` (centres undefined) here?
**A.** The value was 146.1%.

**Q.** How did the “Percent Effect” value turn out when `COCc1cc(CNc2cnn(CC(F)F)c2)ccc1OC` was run?
**A.** The value was 109.5%.

**Q.** How did the “Percent Effect” value turn out when `Cc1nc(CN2CCCC(CCc3ccc(F)c(F)c3)C2)c[nH]1` (centres undefined) was run?
**A.** The value was -4.452%.

**Q.** `COCC1CN(Cc2cccnc2OC)Cc2cnn(C)c21` (centres undefined) was tested. Which “Percent Effect” value did it give?
**A.** Its value is -15.02%.

**Q.** `Cc1ccccc1CSCCn1nc2ccccn2c1=O` was tested. Which “Percent Effect” value did it give?
**A.** Its value is 8.414%.

**Q.** For `CC(=O)N1CCN(CCNS(=O)(=O)c2cc(F)ccc2C)CC1`, which “Percent Effect” value is on record?
**A.** The value was 96.01%.

**Q.** `Cc1csc(C2CCCN(C(=O)c3cc(Cl)c[nH]3)C2)n1` (centres undefined) was tested. Which “Percent Effect” value did it give?
**A.** The value was -0.3257%.

**Q.** For `O=S(=O)(Cc1c(F)cccc1Cl)Cc1nnnn1C1CC1`, which “Percent Effect” value is on record?
**A.** The value was 95.69%.

**Q.** Which “Percent Effect” value does the source give for `N#Cc1ccc(N2CCC3(CCC(=O)N3Cc3cccnc3)CC2)nc1.O=C(O)C(F)(F)F.O=C(O)C(F)(F)F` here?
**A.** Its value is 109.7%.

**Q.** With `COc1c(CNCc2ccc(CN3CCOCC3)cc2)c(C)nn1C` as the compound, how does the “Percent Effect” value read?
**A.** The value was -11.29%.

**Q.** `Cc1c[nH]c(C2CCCN(C(=O)CCc3c(C)n[nH]c3C)C2)n1` (centres undefined) was tested. Which “Percent Effect” value did it give?
**A.** Its value is 139.5%.

**Q.** With `CCOCC1CN(CC2CCC2)Cc2nnn(CC3CC3)c21` (centres undefined) as the compound, how does the “Percent Effect” value read?
**A.** The value was 111.4%.

**Q.** For `CCC(=O)N1CCc2nc(N3CCOCC3)nc(N(C)C)c2CC1`, which “Percent Effect” value is on record?
**A.** The value was -3.249%.

**Q.** For `CC(SCCC(=O)NC(N)=O)c1c(F)cccc1F` (centres undefined), which “Percent Effect” value is on record?
**A.** Its value is -3.785%.

**Q.** `C/C=C(\C)CN1C[C@H](NC(=O)c2cc[nH]c2C)[C@@H](C2CC2)C1` was tested. Which “Percent Effect” value did it give?
**A.** The value was -10.95%.

**Q.** How did the “Percent Effect” value turn out when `CCS(=O)(=O)N1CCn2cc(CN(C)Cc3ccco3)nc2C1` was run?
**A.** The value was -9.31%.

**Q.** `CN1[C@@H](C(=O)NCC2CC2)C[C@H]2CN(Cc3ccsc3)C[C@H]21.O=C(O)C(F)(F)F.O=C(O)C(F)(F)F` was tested. Which “Percent Effect” value did it give?
**A.** Its value is 106.3%.

**Q.** With `CCSc1ncc(Cl)c(C(=O)NC(CCSC)C(=O)O)n1` (centres undefined) as the compound, how does the “Percent Effect” value read?
**A.** The value was 88.5%.

**Q.** How did the “Percent Effect” value turn out when `CN(CCc1cnn(C)c1)C(=O)C1COc2ccccc2C1` (centres undefined) was run?
**A.** Its value is 12.32%.

**Q.** `COc1cc(C)ccc1OCc1nc(C(=O)N2CCCNC(=O)C2)co1` was tested. Which “Percent Effect” value did it give?
**A.** Its value is 5.427%.

**Q.** Which “Percent Effect” value does the source give for `O=C(c1cccs1)N1CCc2c(nc(N3CCCC3)[nH]c2=O)C1` here?
**A.** Its value is 120%.

**Q.** For `CN(C)C(=O)C1(CCCc2ccccn2)CCN1Cc1nccn1C` (centres undefined), which “Percent Effect” value is on record?
**A.** Its value is 105.4%.
